Among all 370,000 compounds or so, about 760 (0.21%) were called active. This excerpt belongs to a sample that is enriched for actives. Unmarked numbers belong to inactive results.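 Rule for the calls: active = inhibition above a per-campaign cutoff: mean of compounds within control limits plus 3 SD (cut at about 15% in these data); inactive = the rest.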

Experimental findings from PubChem BioAssay AID720509 (The Scripps Research Institute Molecular Screening Center, 2013) are described below.

In the experiment the target is Fibrinogen beta chain (Homo sapiens) (UniProt P02675). As to the kind of experiment: inhibitors of Tn6 peptide binding to fibrin DD(E), primary screen, biochemical, fluorescence polarization, human fibrin, Tn6 probe (AID 720509).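 Note: 0% = median of all compound wells on the plate and 100% = blocking peptide control.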 The note with it: Fibrin DD(E) TRITC-Tn6 fluorescence polarization displacement; at 8.3 µM; active compounds read high.
Sequence of Fibrinogen beta chain (Homo sapiens) (P02675 whole entry, looked up): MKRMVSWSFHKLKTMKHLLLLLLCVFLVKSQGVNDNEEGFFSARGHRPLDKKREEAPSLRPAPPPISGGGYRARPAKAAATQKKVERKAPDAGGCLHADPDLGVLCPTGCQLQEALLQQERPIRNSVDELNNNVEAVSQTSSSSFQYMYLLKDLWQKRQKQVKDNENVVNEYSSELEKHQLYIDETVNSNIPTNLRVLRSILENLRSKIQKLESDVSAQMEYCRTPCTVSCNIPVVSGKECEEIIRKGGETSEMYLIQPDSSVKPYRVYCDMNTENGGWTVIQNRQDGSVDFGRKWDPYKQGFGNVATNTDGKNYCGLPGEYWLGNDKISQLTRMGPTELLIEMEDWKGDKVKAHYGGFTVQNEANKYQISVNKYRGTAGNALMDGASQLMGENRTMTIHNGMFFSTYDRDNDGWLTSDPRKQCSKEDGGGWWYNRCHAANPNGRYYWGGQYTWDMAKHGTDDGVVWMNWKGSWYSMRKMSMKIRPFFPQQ
Consider `COc1c(O)ccc2c1-c1c3c(cc4c1C(C2)N(C)CC4)OCO3` (stereo not given), for which the inhibition is 0.43%.

On to `OC(Cn1c2ccccc2c2ccccc21)C[n+]1ccccc1` (stereo not given), for which the inhibition is -10%.

Consider `Fc1cccc(F)c1CN1CCN(Cc2c(F)cccc2F)CC1`, for which the inhibition was -1.68%.

Consider `CC(=O)C1(O)CCC2C3CCC4=C(Cl)C(=O)CCC4(C)C3CCC21C` (stereo not given), for which the inhibition was -1.79%.

On to `COc1ccccc1-n1c(O)c(C=NC2CC2)c(=O)[nH]c1=O`, for which the inhibition is -5.91%.

For the compound `CC1CNCCN1c1ccc(Cl)cc1` (stereo not given), the inhibition was 0.71%.

As to `COC1=C[C@@H]2[C@@H]3Cc4ccc(OC)c(O)c4[C@]2(CCN3C)CC1=O`, the inhibition was 5.14%.

In the case of `COc1ccc2c(c1O)-c1cccc3c1[C@@H](C2)N(C)CC3`, the inhibition is 15.8% (active).

For `Cc1cc(N2CCNC[C@@H]2C)ccc1N1CC[C@H](O)C1`, the inhibition was 15.6% (active).

Regarding `CO[C@H]([C@H](C)/C=C/N(C)C=O)[C@@H](C)C(=O)CC[C@H](C)[C@H](O)[C@H](C)[C@H]1OC(=O)/C=C/C(C)=C/[C@H](O)[C@H](OC)C[C@@H]2C=CC[C@@H](C[C@H](OC)[C@@]3(CO3)[C@@H](OC)C[C@@H](OC)[C@@H]1C)O2`, the inhibition is 1.04%.
